FMDV inh = High Throughput Screening for Foot and Mouth Disease Virus Antivirals. FMDV antiviral cell-based qHTS. Potency, µM (highest dose often 57.9 µM), without a hit: at the highest dose activity change, negative = inhibition, most hits filed as inhibitors. actives 1.2% (n = 410,000); calls by dose curve; tested in HEK293T cells; also: read-out not given here; nearly all actives have a fitted effect of over 45% in size
Sm TGR inh = qHTS Assay for the Inhibitors of Schistosoma Mansoni Peroxiredoxins; purified TGR, DTNB reduction, TNB absorbance 405 nm; Potency, µM (top dose mostly 114 µM), for inactives: at the highest dose activity change, negative = inhibition, most hits filed as inhibitors; Schistosoma mansoni thioredoxin glutathione reductase (TGR), Q962Y6; actives 3% (n = 360,000); also: nearly all actives have a fitted effect of over 60% in size
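First, TGR (20 nM dispensed) and NADPH were mixed with compound. Second, a 15 min room-temperature incubation followed. Third, further NADPH and then DTNB were added to start the reaction. Finally, TNB absorbance was monitored kinetically.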
RE007 growth inh = qHTS Assay for Inhibitors of the HIV-1 protein Vpr. S. pombe RE007 Vpr strain, BacTiter-Glo ATP luminescence, 24 h. Potency, µM (top dose mostly 92.2 µM), inactives show at the highest dose activity change, negative = less growth, hits mostly inhibitors. actives 0.21% (n = 360,000); active = well fitted falling curve with a large enough effect; inconclusive = small, poorly fitted or top-dose-only effect; inactive = no such curve, though single readings can be large or run the other way; also: nearly all actives have a fitted effect of over 50% in size
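Fission yeast RE007 carrying one integrated HIV-1 vpr copy, seeded at OD 0.01 in PMG+AL medium with 23 nL pinned compound. Grown 24 h at 30 degrees; viability read by BacTiter-Glo luminescence after 5 min.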
Tb PYK inh = qHTS of Trypanosoma Brucei Inhibitors. Potency, µM (top dose mostly 76.8 µM), inactives show at the top dose activity, negative = inhibition, usual class: inhibitors. TbPYK enzyme, Kinase-Glo Plus ATP luminescence, 45 min. actives 0.12% (n = 410,000). pyruvate kinase (Trypanosoma brucei), Q57TT1; also: nearly all actives have a fitted effect of over 50% in size
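In this concentration-response screen, enzyme-free wells defined baseline while DMSO plates tracked drift. Each reaction combined TbPYK, substrate, compound and 130 uM ADP for 45 min at room temperature. Kinase-Glo Plus luminescence gave the signal.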
* marks the source's active call; other numbers are inactive results; ? = inconclusive; . = no result shown; ! = not active in a repeat. An excerpt weighted towards active compounds, which were near 3.7% of everything screened. Unless noted, calls follow the shape of the dose curve; as a rule, active = well fitted curve in the direction sought with a large enough effect; inconclusive = small, poorly fitted or top-dose-only effect, or another doubt; inactive = no such curve, though single readings can be large; an effect the other way counts as inactive or inconclusive. % is scaled to controls: 0 for no effect and ±100 for the full control effect; potency is read from the fitted curve at half-maximal effect.

SMILES	FMDV inh	Sm TGR inh	RE007 growth inh	Tb PYK inh
CCN(CC)c1ccc2c(c1)oc(=O)c1c(Cl)cc(=O)oc12	?	6.3µM*	12%	1%
COc1nc(Cl)cn(-c2ccc(C)cc2)c1=O	-4%	3%	11%	1%
c1ccc2c(c1)CC(CN1CCNCC1)O2 (stereo not drawn)	-13%	14µM*	-15%	-6%
CCN1C(=O)CC(N2CCC(C(=O)N3CCOCC3)CC2)C1=O (stereo not drawn)	-24%	-6%	?	2%
O=C(C[n+]1ccc2ccccc2c1)c1cccc2ccccc12	0%	25µM*	-24%	-10%
COc1cccc2c1nc(C)c1cc(C)oc12	12%	4%	-30%	4%
Cc1nc(C)c(C(=O)C2=C(O)C(=O)N(CCN(C)C)C2c2ccco2)s1 (stereo not drawn)	5%	-19%	6%	0%
Oc1c(C=Nc2ccccc2Cl)[nH]c2ccccc12	?	50µM*	-8%	-16%
CCCCCc1c2c(cc(O)c1C(=O)O)OC(=O)c1c(cc(OC)cc1C(=O)CCCC)O2	32µM*!	40µM*	1%	-9%
CCCCCCCN1C(Nc2ccccc2)=NC[C@@H]1Cc1ccccc1	?	-17%	2%	-3%
COc1ccccc1-c1ccnc(-n2ncc(C(=O)NC(C)(C)CO)c2C2CC2)n1	26%	.	.	.
Cc1csc(NC(=O)c2ccc(OCC3CCCO3)cc2)n1 (stereo not drawn)	-68%	6%	-9%	-8%
CC(C)CCSc1cc(NCCO)c([N+](=O)[O-])c2nonc12	0%	2.5µM*	12%	31%
COc1ccc(Br)cc1CNC(=O)C1COc2ccccc2C1 (stereo not drawn)	0%	-1%	.	2%
CSc1ccccc1OCc1cc(C(=O)N2CCN(c3ncccn3)CC2)no1	3%	40µM*	-1%	-2%
COCc1[nH]c(=S)c(C#N)cc1C(=O)OC	-15%	20µM*	16%	?
CCOc1ccc(CCNC(=O)C2CCN(C(=O)N3CC(CC)Oc4ccc(C)cc43)CC2)cc1 (stereo not drawn)	28µM*	-2%	.	-2%
COc1ccccc1CNC(=O)c1ccc(CS(=O)(=O)c2ccc(C)cc2)o1	-13%	35µM*	0%	-6%
O=C1CCCC2=C1C(c1ccc(O)c(O)c1)Nc1ccc3ncccc3c12 (stereo not drawn)	15%	20µM*	-12%	?
CCOc1ccccc1CNC(=O)Cn1nc(C)c2c(C)n(-c3ccc(C)cc3)nc2c1=O	16µM*	-7%	-10%	1%
Cc1oc(-c2ccccc2Cl)nc1CS(=O)(=O)CC(=O)N1CCOCC1	-18%	?	-2%	0%
O=C1CCCC(O)=C1C(C#Cc1ccccc1)C1=C(O)CCCC1=O	-11%	3.2µM*	?	?
CCc1ccccc1NC(=O)c1cc(S(=O)(=O)N(CC)c2ccccc2)ccc1F	?	-4%	.	0%
CCCOC1(NC(=O)c2ccccc2)C(C)=CC(=O)C=C1C	-9%	22µM*	5%	-11%
COc1cccc(CNC(=O)CCCn2nc(C)c3sc4ccccc4c3c2=O)c1	-17%	32%	.	-3%
Clc1cccc(N2CCN(c3c4c(nc5nncn35)CCC4)CC2)c1	22µM*	2%	.	2%
Cc1[nH]nc2c1C(c1ccc(-c3ccccc3C#N)o1)C(C#N)=C(N)O2 (stereo not drawn)	?	13µM*	-6%	10%
COC(=O)c1ccc(CSc2nc3ccccc3c(=O)n2C)o1	?	45µM*	3%	-8%
CCOC(=O)Cc1csc(NC(=O)c2ccc(N3CCOCC3)cc2[N+](=O)[O-])n1	18µM*	-14%	-11%	5%
Cc1ccc(C(=O)NC(=S)Nc2cccnc2Cl)cc1	58%	16µM*	-12%	0%
